# JMJD2A Tudor – JMJD2A Tudor domain (human) inhibition; AlphaScreen JMJD2A-Tudor / H3K4me3 peptide binding; Potency, µM (top dose mostly 114 µM), for the others: at the top dose activity change, negative = inhibition, actives largely listed as inhibitors; hit rate 4.4% among 390,000; further: potency means the concentration at half of the fitted maximal effect; on the % scale 0 is the no-effect control and ±100 the full control effect; nearly all actives have a fitted effect of over 50% in size
# Target sequence (O75164 whole entry, looked up, the tested form may be a part): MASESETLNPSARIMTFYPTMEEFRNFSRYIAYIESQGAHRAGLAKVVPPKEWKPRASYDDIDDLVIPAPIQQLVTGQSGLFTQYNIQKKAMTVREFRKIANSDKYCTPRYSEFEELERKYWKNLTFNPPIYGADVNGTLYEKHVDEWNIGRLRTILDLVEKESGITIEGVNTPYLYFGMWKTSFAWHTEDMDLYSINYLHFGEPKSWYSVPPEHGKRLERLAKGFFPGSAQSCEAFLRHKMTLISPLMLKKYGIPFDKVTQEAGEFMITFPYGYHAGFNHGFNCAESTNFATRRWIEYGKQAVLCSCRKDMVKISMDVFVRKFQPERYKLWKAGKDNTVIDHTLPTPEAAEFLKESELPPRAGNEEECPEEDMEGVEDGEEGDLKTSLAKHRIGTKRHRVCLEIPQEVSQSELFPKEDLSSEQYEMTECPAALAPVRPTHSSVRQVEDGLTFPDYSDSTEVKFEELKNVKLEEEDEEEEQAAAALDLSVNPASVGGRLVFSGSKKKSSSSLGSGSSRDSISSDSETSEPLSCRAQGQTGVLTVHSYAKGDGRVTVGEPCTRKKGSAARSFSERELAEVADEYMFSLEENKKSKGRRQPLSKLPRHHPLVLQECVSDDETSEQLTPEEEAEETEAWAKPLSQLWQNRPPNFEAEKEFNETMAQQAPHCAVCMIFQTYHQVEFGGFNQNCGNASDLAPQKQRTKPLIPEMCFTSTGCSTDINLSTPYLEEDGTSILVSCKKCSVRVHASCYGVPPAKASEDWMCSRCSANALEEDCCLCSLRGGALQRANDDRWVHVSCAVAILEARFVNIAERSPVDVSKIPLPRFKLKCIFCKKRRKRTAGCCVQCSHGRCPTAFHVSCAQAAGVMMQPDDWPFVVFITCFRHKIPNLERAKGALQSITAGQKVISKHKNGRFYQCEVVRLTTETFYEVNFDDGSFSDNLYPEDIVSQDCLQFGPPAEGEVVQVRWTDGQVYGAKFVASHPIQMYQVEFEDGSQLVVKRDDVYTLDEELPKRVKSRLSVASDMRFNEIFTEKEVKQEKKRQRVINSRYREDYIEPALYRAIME
# HP1b binding inh – HP1-beta chromodomain-methylated histone interaction inhibition | P83916 | AlphaScreen HP1-beta / biotin-H3K9me3 peptide binding | Potency, µM (highest dose often 114 µM), without a hit: at the highest dose activity change, negative = inhibition, actives largely listed as inhibitors | hit rate 0.56% among 390,000 | AID 540317; further: potency means the concentration at half of the fitted maximal effect; nearly all actives have a fitted effect of over 70% in size
#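 HP1-beta protein (50 nM final) preincubated 30 min at room temperature with biotinylated H3(1-18)K9me3 peptide (50 nM) in PBS pH 7.4, 0.01% Tween-20, then compound added for 30 min. AlphaScreen streptavidin donor/nickel chelate acceptor beads (10 ug/mL final), 30 min dark, luminescence read.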
# PI5P4Ka inh – inhibitors of human PI5P4K alpha; max response, %; PI5P4Kalpha enzyme, ADP-Glo luminescence, 60 min; stronger effect = lower value; hit rate 1.2% among 330,000; active means max response of -50% or lower; inconclusive means between -30% and -50%; inactive means -30% or higher; further: value at the top dose of about 77 µM; on the % scale 0 is the no-effect control and ±100 the full control effect
#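 Human PI5P4Kalpha with substrate in 0.038 M HEPES pH 7.4, 0.28 mM EGTA, 0.1% CHAPS, 5% DMSO; reaction started with 5 microM ATP (final), 60 min at room temperature. ADP formed read by ADP-Glo luminescence.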
# PLK1 PBD block – inhibitors of human PLK1 polo-box domain binding; Plk1 PBD binding of FITC phosphopeptide, fluorescence polarization; Potency, µM, inactives show max response, negative = inhibition, actives largely listed as inhibitors; P53350; hit rate 2.8% among 360,000; further: potency means the concentration at half of the fitted maximal effect; series mostly up to about 57 µM; on the % scale 0 is the no-effect control and ±100 the full control effect; nearly all actives have a fitted effect of over 65% in size
# BAZ2B block – inhibitors of human BAZ2B bromodomain. Q9UIF8. AlphaScreen BAZ2B-H3K14Ac peptide displacement. Potency, µM (series often up to 114 µM), for the others: at the highest dose activity change, negative = inhibition, usual class: inhibitors. hit rate 4.4% among 360,000; further: potency means the concentration at half of the fitted maximal effect; on the % scale 0 is the no-effect control and ±100 the full control effect; nearly all actives have a fitted effect of over 60% in size
#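 Protein-peptide AlphaScreen: BAZ2B 50 nM, b-H3K14Ac 50 nM, 1x PBS pH 7.4 + 0.01% Tween-20. Preincubation 30 min RT; cpd 30 min RT (top 110 uM); beads 20 min RT, light-protected.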
# G9a inh – inhibitors of human histone lysine methyltransferase G9a. Q96KQ7. G9a H3K9 monomethylation, AlphaScreen, 2 h. Potency, µM (top dose mostly 102 µM), inactives show top-dose activity, negative = inhibition, usual class: inhibitors. hit rate 8.8% among 350,000. AID 504332; further: potency means the concentration at half of the fitted maximal effect; on the % scale 0 is the no-effect control and ±100 the full control effect; nearly all actives have a fitted effect of over 75% in size
#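 Chemiluminescent proximity detection of H3K9 monomethylation, read after 10 min bead incubation in the dark. Reaction: 20 nM G9a, 500 nM biotin-H3K9 peptide, 20 uM SAM cofactor, 2 h, room temperature, following 15 min enzyme-compound preincubation.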
# The depositor's hits bear a star; ? = inconclusive; . = no result given; ! = a repeat was not active; [ ] = remark or other dose. Shown are actives, neighbours in structure and some others; about 12% of the full set was active somewhere. Unless noted, the call rests on the fitted dose curve; in most records, active means well fitted curve in the direction sought with a large enough effect; inconclusive means small, poorly fitted or top-dose-only effect, or another doubt; inactive means no such curve, though single readings can be large; an effect the other way counts as inactive or inconclusive.
SMILES,JMJD2A Tudor,HP1b binding inh,PI5P4Ka inh,PLK1 PBD block,BAZ2B block,G9a inh
CCCN(CCC)c1cc(C)nc2nc(-c3ccc(C(C)(C)C)cc3)nn12,-14%,36%,.,.,-1%,-32%[59 µM]
CC1(C)CC(C)(c2ccc(O)cc2O)N(c2ccc3ccccc3c2)C(=S)N1 (configuration not stated),?,-33%,-19,-7%,45µM*,?
CCCNC(=O)COc1ccc(-c2nn(C)c(=O)c3ccccc23)cc1,-9%,10%,13,-7%,1%,.
COc1ccc(OCCCNCCc2ccccc2)cc1,-10%,27%,-3,-11%,-25%,4%[12.7 µM]
Cc1ccc(C)n1-c1ccc(-c2nnco2)cc1,.,.,.,.,-36%,45µM*
CCn1c(SCC(=O)Nc2ccc3c(c2)n(C)c(=O)n3C)nnc1-c1ccncc1,-12%,10%,-2,-12%,?,.
COC(=O)c1ccc(C)c(NC(=O)c2ccc(Cl)c([N+](=O)[O-])c2)c1,-24%[57.1 µM],?,-4,30µM*,-11%,-4%[59 µM]
COc1ccccc1CNS(=O)(=O)c1ccc2[nH]c3c(c2c1)CCCCC3,?,-15%,.,.,18%[57.1 µM],-7%[59 µM]
CCOc1ccc(Cc2c(C)[nH]c3ccc(C(=O)O)cc3c2=S)cc1,25µM*,18%,-18,-23%,-36%,13µM*
CCOC(=O)CSc1nc(-c2ccncc2)ccc1C#N,-5%[11.4 µM],-4%,-8,?,-4%,8%[59 µM]
COc1ccc(NC(=O)CSc2nnc(Cc3cccn3C)n2CCc2ccccc2)c(OC)c1,?,-28%,.,-8%,50µM*,32%[0.501 µM]
COc1ccc(C(=O)NCc2cc(C)nc3ccccc23)cc1,-12%,59%,-1,?,-37%,-4%
CC(=O)N1CCc2cc(S(=O)(=O)NC(Cc3ccccc3)C(=O)NCc3ccccc3)ccc21 (configuration not stated),-1%,49%,.,.,.,-3%[59 µM]
Fc1ccc(N=Cc2ccc[nH]2)cc1,-13%,6%,8,-2%,4%,27%
CN(C)C=Nc1nonc1-c1ccccc1,-2%,42%,2,-2%,4%,9%
O=C(c1ccc(-c2ccccc2Cl)s1)N1CCOCC1,-3%,64%,3,-4%,.,.
CCCN1C(=O)c2[nH]nc(-c3ccccc3O)c2C1c1ccc(OCc2ccccc2)c(OCC)c1 (configuration not stated),-3%,63%,.,.,-14%,18%[59 µM]
[O-][n+]1onc2c1CCC(=N/O)/C2=N\Nc1ccccc1,.,.,.,.,50µM*,25µM*
O=C(O)CCCN=Cc1c(O)c2ccccc2oc1=O,-9%,14%,-6,-9%,-17%,-40%
CN(C(=O)COC(=O)CSc1ccc([N+](=O)[O-])cc1)c1ccccc1,79µM*,?,-16,13µM*,-1%,-25%[59 µM]
COc1ccc2c(C)cc(=S)[nH]c2c1,-16%[11.4 µM],15%,5,11µM*,-27%,40µM*
CCCc1cc(=O)[nH]c2nnc(SCC(=O)Nc3nnc(CC)s3)n12,25µM*,7%,-21,-9%,6%,-8%[12.7 µM]
Cc1nc2ccccc2c(=O)n1/N=C/c1c(O)ccc2ccccc12,-30%,-18%,-3,-15%,25µM*,32µM*
CCOC(=O)c1c(N)sc(C(=O)OC)c1C,-14%,-12%,-15,30µM*,-35%,.
Cc1ccc(NC(=O)C2CCCN(S(=O)(=O)c3cnc[nH]3)C2)c(Br)c1 (configuration not stated),?,-2%,-2,24µM*!,10%,24%[59 µM]
SMILES,JMJD2A Tudor,HP1b binding inh,PI5P4Ka inh,PLK1 PBD block,BAZ2B block,G9a inh
CSc1ccccc1NC(=S)NCc1ccc(Cl)cc1,-19%,10%,0,-12%,?,-1%
CCc1ncnc2cc(OC)c(OC)cc12,.,.,.,.,.,3%[12.7 µM]
CCN1CCN(C(c2cccc(OC)c2)c2c(O)cc(C)n(Cc3ccco3)c2=O)CC1 (configuration not stated),-26%,31%[57 µM],.,.,-16%,?
Cc1cccc(-n2c(-c3csc(C(C)C)c3)n[nH]c2=S)c1,?,12%,.,?,-33%,?
O=C(/C=C/c1ccco1)Nc1ccccc1N1CCCC1,?,-16%,5,-2%,?,45µM*
COC(=O)c1c(NC(=S)Nc2ccc(CC(=O)O)cc2)sc(C)c1C,-10%[57.1 µM],-2%,-23,?,-3%,8.9µM*
CC(C)C(CCNCc1ccccn1)c1ccc(Cl)cc1 (configuration not stated),20µM*,11%,-6,?,50µM*,?
COc1ccc(C2=CC(=O)C=CC2=O)cc1,.,.,.,.,10µM*,1.3µM*
Cc1cccc(Cn2c(C)c(CNC3CCCCCC3)c(C(=O)O)c2C)c1,-26%,-6%,.,.,-9%,3%[59 µM]
CCOC(=O)c1sc(=S)n(-c2ccccc2Cl)c1SC,-18%,-2%,.,-25%,42%,31%[59 µM]
C[C@H](NS(=O)(=O)OCC(Cl)(Cl)Cl)C1CC1c1ccccc1 (some centres not stated),45µM*,-17%,-16,-28%,?,?
Cn1cccc1Cc1nnc(SCC(=O)NCc2ccccc2Cl)n1-c1ccc(F)cc1,-35%,-3%,0,-9%,?,79µM*
CN(C)c1ccc(-n2cccc2)cc1,20µM*,22µM*,1,-9%,22µM*,40µM*
O=C(O)c1ccccc1C(=O)c1ccc(F)c(F)c1,-8%,40%,-1,4%,.,.
CCN(CC)S(=O)(=O)c1ccc(NC2c3ncccc3C(=O)N2Cc2ccccc2)cc1 (configuration not stated),28µM*,-5%,.,-29%,?,.
O=C(NCCN1CCN(c2cccc(Cl)c2)CC1)c1ccc(CSc2nc3ccncc3[nH]2)cc1,45µM*,-17%,8,-5%,?,50µM*
Cc1ccc(NC(=O)COc2ccc(Br)cc2CO)cc1S(=O)(=O)N1CCOCC1,-9%,28%,-3,3%,.,.

# Bioassay records deposited in PubChem BioAssay by National Center for Advancing Translational Sciences (NCATS).
